This is a sample that favours compounds with a hit; in the whole collection about 2.7% have one here.
SENP7 block = SENP7 protease inhibitors, primary screen, biochemical, luminescence, uHTS | 1.5% of 330,000 active | Sentrin-specific protease 7 (Homo sapiens), Q9BQF6 | recombinant SENP7, Z-RLRGG-aminoluciferin luminescence, 40 min | AID 434973, 2010 | inhibition, % at 5 µM;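 active means inhibition above about 50% at the single test dose, limit read from the data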;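 further: plate controls were DMSO with enzyme for no effect and no enzyme buffer wells for full effect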
Target sequence (Q9BQF6 706-1050 limits assumed): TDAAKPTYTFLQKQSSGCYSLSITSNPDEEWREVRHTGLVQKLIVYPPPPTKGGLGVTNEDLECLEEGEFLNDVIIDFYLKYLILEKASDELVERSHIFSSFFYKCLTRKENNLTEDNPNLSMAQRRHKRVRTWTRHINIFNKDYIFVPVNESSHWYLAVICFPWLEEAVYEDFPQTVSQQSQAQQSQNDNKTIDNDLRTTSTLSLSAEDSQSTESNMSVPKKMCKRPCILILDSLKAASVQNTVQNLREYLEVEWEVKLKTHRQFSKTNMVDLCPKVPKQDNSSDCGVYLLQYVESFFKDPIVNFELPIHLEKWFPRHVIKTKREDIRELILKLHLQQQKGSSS
SENP6 block = SENP6 protease inhibitors, primary screen, biochemical, luminescence, uHTS; Sentrin-specific protease 6 (Homo sapiens), Q9GZR1; Recombinant SENP6 catalytic domain, aminoluciferin luminescence; inhibition, % at 10 µM; 1.8% of 330,000 active;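 active means inhibition above about 50% at the single tested dose, limit read from the data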;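 further: plate controls were DMSO wells with enzyme for no effect and DMSO wells lacking enzyme for full effect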
SENP8 block-1 = human SENP8 protease inhibitors, primary screen, biochemical, fluorescence, Nedd8 protein substrate, uHTS; Sentrin-specific protease 8 (Homo sapiens), Q96LD8; 0.64% of 360,000 active; AID 602440, 2012; recombinant SENP8; inhibition, % at 20 µM; in the data active means inhibition mostly above about 40%, no sharp cut-off; inactive means mostly below about 27%
Target sequence (Q96LD8 whole entry, looked up): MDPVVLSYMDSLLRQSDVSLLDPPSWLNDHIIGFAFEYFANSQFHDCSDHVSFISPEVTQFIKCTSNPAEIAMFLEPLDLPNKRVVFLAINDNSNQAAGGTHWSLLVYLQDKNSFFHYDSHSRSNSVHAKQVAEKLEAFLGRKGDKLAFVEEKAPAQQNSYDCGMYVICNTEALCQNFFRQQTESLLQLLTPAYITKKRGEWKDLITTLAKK
SENP8 block-2 = SENP8 protease inhibitors, primary screen, biochemical, luminescence. Sentrin-specific protease 8 (Homo sapiens), Q96LD8. inhibition, % at 10 µM. 1.2% of 330,000 active. purified SENP8, Z-RLRGG-aminoluciferin cleavage; in the data active means inhibition above about 50%
HSP90 refold inh = HSP90 inhibitors, primary screen, cell lysate, luminescence | Heat shock protein HSP 90 (rabbit reticulocyte lysate; luciferase refolding) | Rabbit reticulocyte lysate, luciferase refolding luminescence, 3 h | inhibition, % at 5.6 µM | 0.91% of 290,000 active | AID 1789, 2009;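 active means inhibition above the screen-wide mean plus 3 SD, computed separately per campaign, cut at about 16% in these data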;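 further: 0% = DMSO wells and 100% = 60 µM geldanamycin wells; inhibitors lower the luminescence because luciferase stays unfolded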
HSP90 inh confirm = HSP90 inhibitors, confirmation, cell lysate, luminescence; shares compounds with HSP90 refold inh; AID 1846, 2009; inhibition, % at 5.9 µM; 64% of 2,300 active; rabbit reticulocyte lysate, luciferase refolding luminescence, 3 h; in the data active means inhibition above about 18%;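 further: 0% = vehicle wells and 100% = reference inhibitor wells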
FLuc counter = firefly luciferase inhibitors, HSP90 counter-screen, confirmation, artefact control for HSP90 inhibitor project, biochemical, luminescence, triplicate; purified native firefly luciferase; shares compounds with HSP90 refold inh; 48% of 2,300 active; inhibition, % at 5.9 µM;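 active means inhibition above the mean inhibition of all tested sample wells plus 3 SD, cut at about 10% in these data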;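 further: 0% = DMSO with luciferase and 100% = wells lacking luciferase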
The depositor's hits bear a star; . = no result given.

SMILES	SENP7 block	SENP6 block	SENP8 block-1	SENP8 block-2	HSP90 refold inh	HSP90 inh confirm	FLuc counter
O=C(NNC(=O)c1cc2ccccc2o1)c1ccncc1	1	-9	-1	-10	.	.	.
Nc1ccccc1SSc1ccccc1N	4	15	25	-2	11	36*	8
CCOC(=O)c1csc(NC(=O)c2ccc(S(=O)(=O)N(C)C)cc2)n1	1	-26	8	-6	25*	37*	-7
N#C/C(=C\C=C\c1ccccc1)c1nc(-c2ccc3c(c2)OCO3)cs1	2	-2	-39	5	1	.	.
Cc1cccc(OCCNC(=O)c2cc(-n3cnnc3)ccc2Cl)c1	0	-6	10	4	2	.	.
O=C(/C=C/c1ccc([N+](=O)[O-])cc1)c1cccs1	-7	-11	20	-7	0	.	.
O=[N+]([O-])c1ccc(S(=O)(=O)Nc2ccc3c(c2)OCCO3)cc1	-3	11	30	13	27*	5	-3
CC(=O)NCCC1CCCCN1C(=O)c1cc(COc2cc(C)ccc2C)on1 (stereo not drawn)	0	9	-5	-7	-7	.	.
Cc1[nH]c2ccccc2c1C(=O)NS(=O)(=O)Nc1ccc(Cl)cc1	0	5	-2	3	18*	1	-2
O=C(CSc1nnc2ccc(-c3ccncc3)nn12)c1cccs1	-6	11	-11	-6	66*	-6	-12
CCN(CC)S(=O)(=O)c1ccc(C)c(NC(=O)CN2CCN(Cc3ccccc3)CC2)c1	-4	-2	23	2	29*	5	-1
CCCCNC(=O)COC(=O)c1c2c(nc3ccccc13)CCC2	-6	4	-41	-2	33*	6	-5
O=C(COc1ccc([N+](=O)[O-])cc1)N(Cc1cccs1)C1CCS(=O)(=O)C1 (stereo not drawn)	1	-8	17	3	0	.	.
Cc1ccc(-c2onc3ccc(C=O)cc23)cc1	9	-25	-23	7	50*	12	-24
CCOc1ccc2c(c1)c(N=Nc1cccc(C(=O)O)c1)c(O)n2C	2	35	20	22	27*	30*	6
COc1cccc(NC(=O)Cn2nnc(C(=O)Nc3ccccc3)c2N)c1	1	2	25	3	0	.	.
COc1ccc(C(=O)N2CCOCC2)cc1S(=O)(=O)N1CCCc2ccccc21	0	14	6	6	20*	1	-6
N#CC1=C(N)Oc2n[nH]c(-c3cccs3)c2C1c1ccsc1 (stereo not drawn)	26	24	-5	18	21*	4	1
Cc1cc(/C=C(\C#N)C(=O)N2CCOCC2)c(C)n1C1CCCC1	9	27	-51	12	37*	52*	48*
O=C(CN1C(=O)NC2(CCCCC2)C1=O)Nc1nc2c(F)cc(F)cc2s1	7	0	-26	-2	.	.	.
CCn1c(CCCNC(=O)c2ccc(F)cc2)nc2ccccc21	15	-13	8	22	1	.	.
CCOc1ccc(-c2nc(CN(Cc3ccccc3)C[C@@H]3CCC(=O)N3)c(C)o2)cc1	7	-35	-9	-8	23*	41*	-5
CCCCNC(=S)N1CCN(CC)CC1	-6	15	19	11	53*	0	-3
c1csc(-c2nnc(N3CCCCCC3)c3ccccc23)c1	-4	-6	-22	-9	-2	.	.
Brc1ccc(NC2=Nc3ccccc3CC2)cc1	45	-19	0	34	0	.	.
SMILES	SENP7 block	SENP6 block	SENP8 block-1	SENP8 block-2	HSP90 refold inh	HSP90 inh confirm	FLuc counter
Cc1nnc(SCC(=O)N2CCOCC2)n1C	9	-11	34	6	0	.	.
O=C(Nc1cccnc1)c1ccc(COc2ccccc2Br)o1	-7	-19	0	-10	1	.	.
CN(C)S(=O)(=O)c1ccc(C(=O)NCCOc2ccccc2)cc1	2	-16	10	1	3	.	.
COc1cc(NC(=O)c2ccc(Cl)cc2)c(Cl)cc1NC(=O)c1cccnc1	0	-3	-82	9	45*	0	-9
CCOC(=O)Nc1nc2ccccc2s1	38	40	15	12	3	.	.
N#Cc1cnn2cc(-c3ncc(C(F)(F)F)cc3Cl)cnc12	4	-6	-122	0	-1	.	.
CCOC(=O)c1sc(N)c(C#N)c1CSc1nc2ccc(C)cc2[nH]1	-13	-15	23	-2	18*	0	-5
Cc1ccc2c(c1)N(CC(=O)Nc1ccccc1F)C(=O)CO2	0	-2	2	-2	22*	-3	-7
N/C(=N\OC(=O)c1cc(Cl)ccc1Cl)c1ccncc1	2	-14	15	1	-5	.	.
Cc1cc(C)c(C#N)c(N2CCN(c3ccccc3F)CC2)n1	-5	-3	-43	-4	1	.	.
O=C(/C=C/c1cn(CC(O)CN2CCCCC2)c2ccccc12)c1ccccc1 (stereo not drawn)	.	.	-234	.	1	.	.
CC1(C)CC(=O)C/C(=N/Nc2nc3ccccc3s2)C1	6	-7	-250	4	22*	5	-6
c1ccc(-c2ncc(CSc3nncn3-c3ccccc3)s2)cc1	6	7	10	2	-7	.	.
C#CCOCCOCCOCCNc1nc(N2CCN(C(=O)[C@H](Cc3ccc(O)cc3)n3cc([C@@H](N)C(C)CC)nn3)CC2)nc(N2CCN(C(=O)[C@H](CCCCN)n3cc([C@@H](N)CO)nn3)CC2)n1 (stereo partly drawn)	-6	-12	21	3	21*	-2	-5

High-throughput results from PubChem.
